Broadly, the inhibition is the change of the read-out against control, counted positive when it falls.

About 890 (0.31%) of roughly 290,000 compounds were called active. Rule as the data show it: active = inhibition mostly above about 52% (no sharp cut-off); inactive = mostly below about 76%. The entries come from a sample that favours actives as a whole.

This passage reports inhibition results from PubChem BioAssay AID1986 (Sanford-Burnham Center for Chemical Genomics, 2009).

The nature of this assay: cell-free HIV fusion peptide-binding blockers – biochemical, uHTS, fluorescence dequenching, primary screen (AID 1986). The following applies: 30 min, stronger effect = higher value.
[1] abbreviates: measured here: repeat confirmation average inhibition, at 18.6 µM.

`O=C(O)CN1C(=O)/C(=C\C(Br)=C\c2ccccc2)SC1=S`: the inhibition (at 20 µM) is 62.6% (active).
Same read-out and setting: with `O=C(O)CC(c1cccc(C(F)(F)F)c1)N1CCS(=O)(=O)CC1` (stereo not drawn) the figure was 0.6% (inactive); with `CC(C)(C)c1ccc(-c2nnc3sc(-c4ccncc4)nn23)cc1`, -2.8% (inactive).
`CN1CC=C2C(C#N)=C(N)C(C#N)(C#N)[C@H](c3cccc(Cl)c3)C2C1` (stereo partly drawn): the inhibition (at 20 µM) is 25.6% (inactive).
Still for that read-out and setting: with `CCOc1cc2c(cc1/C=C/C(=O)O)OC(C)C2` (stereo not drawn) the figure was -2.8% (inactive); with `CCC1=NN2C(=N)/C(=C\c3ccc(SCc4ccco4)o3)C(=O)N=C2S1`, -2.8% (inactive).
Still for that read-out and setting: the value for `CCOC(=O)c1cc2c(=O)n3cccc(C)c3nc2n(C)c1=N` was 59.9% (active).
The same measure, in the same setting: the value for `Cc1ccc(C)c(N2CCN(C(=O)CCCn3c(=S)[nH]c4cc5c(cc4c3=O)OCO5)CC2)c1` was -4.3% (inactive).
For `CN1C(=O)/C(=C/c2cn(CC(=O)NCc3ccco3)c3ccccc23)NC1=S`, the inhibition (at 20 µM) was 0.4% (inactive).
Still for that read-out and setting: the value for `O=C(Cn1cnc2c(nnn2Cc2ccc(F)cc2)c1=O)Nc1cccc(F)c1` was 3.6% (inactive); that for `CCCCc1nc2cc(C(=O)N3CCNC(=O)C3)ccc2o1` was 0.8% (inactive).
`CN(C)Cc1c(O)ccc2c1O/C(=C\C=C\c1ccccc1)C2=O`: the inhibition reads like this: (at 20 µM) 77.7% (active); under setting [1], 124%.
For `CN(C(=O)COC(=O)CNC(=O)c1ccccc1Cl)c1ccccc1`, where the note is “at 20 µM”, the inhibition was -0.3% (inactive).
The same measure, in the same setting: the value for `C#CCOc1c(Br)cc(/C=C2/C(=O)ON=C2C)cc1OCC` was 4.2% (inactive); that for `CCOc1cc(-c2nc(-c3ccncc3)no2)cc(OCC)c1OCC` was 0.5% (inactive); that for `O=C(NCCCn1ccnc1)C(=O)Nc1ccccc1` was 0.2% (inactive).
The same measure, in the same setting: with `O=C(O)CCCN1C(=O)/C(=C\c2ccc(-c3nc4ccccc4s3)o2)SC1=S` the figure was 69.3% (active); with `CCCOC(=O)C1C2C=CC3(CN(c4cccc(Cl)c4)C(=O)C13)O2` (stereo not drawn), 0.8% (inactive).
The same measure, in the same setting: the value for `O=c1cc2c(=O)oc3cc(O)c(O)oc3c2c(O)c1O` was 44.6% (inactive); that for `CCCC(=O)NC(Nc1ccc(S(=O)(=O)Nc2cc(C)on2)cc1)(C(=O)OCC)C(F)(F)F` (stereo not drawn) was -1.8% (inactive); that for `Cc1csc(NC(=O)/C=C/c2ccc(C)o2)n1` was 8.7% (inactive).
In the case of `O=C1C(=Cc2ccco2)C(=O)c2ccccc21`, the inhibition (at 20 µM) was 33.3% (inactive).
Same read-out and setting: the value for `Cc1cc(S(=O)(=O)N2CCN(c3ccccn3)CC2)c(C)cc1Cl` was -0.6% (inactive); that for `CC(C)c1ccc(C(=O)NCc2ccc(Cl)cc2)cc1` was -2.4% (inactive).
As for `Nc1c(C(=O)N/N=C/c2ccccc2Cl)oc2nc(-c3ccccc3)cc(-c3ccco3)c12`, the inhibition runs as follows: (at 20 µM) 51.3% (active); under setting [1], 69.2%.
Consider `CCOC(=O)CNC(=O)CNC(=O)Cn1ccc2ccccc2c1=O`, for which the inhibition (at 20 µM) is -0.8% (inactive).
Same read-out and setting: the value for `Cc1ccn2c(Nc3ccc4c(c3)OCO4)c(-c3ccccn3)nc2c1` was 114% (active); that for `O=C(NC1CCCCC1)Oc1cc2oc(=O)sc2cc1Br` was -1.5% (inactive).
The same measure, in the same setting: with `Cc1nn(-c2ccccc2)c(N2CCCC2)c1/C=N/Nc1ccc(S(=O)(=O)Nc2ccccc2)cc1[N+](=O)[O-]` the figure was -3.9% (inactive).
Same read-out and setting: with `Cn1cnnc1SCC(=O)N1CCc2ccccc21` the figure was -0.4% (inactive).
As for `CC(=O)c1sc(Nc2cccc(C)c2)nc1C`, the inhibition (at 20 µM) is 0.2% (inactive).
In the case of `N#Cc1c(N2CCCCC2)nc(N2CCCCC2)c2c1CCN(Cc1ccccc1)C2`, the inhibition (at 20 µM) is 8.7% (inactive).
For the compound `O=C(CCCN1C(=O)/C(=C/c2ccccc2)SC1=S)Nc1ccc(C(=O)O)c(O)c1`, the inhibition reads like this: (at 20 µM) 60.7% (inactive); under setting [1], 40.5%.
`CCCCCCc1cc2cc(-c3nnc(-c4ccccc4OC)o3)c(=O)oc2cc1O`: the inhibition was 81.8% (inactive) (at 20 µM) and 45.4% under setting [1].
Regarding `COc1cc(/C=C2\N=C(c3ccccc3)OC2=O)ccc1OC(C)=O`, the inhibition (at 20 µM) is 1.1% (inactive).
Take `COc1ccc(CNc2nc3nc(-c4ccccc4)cc(=O)n3[nH]2)cc1OC`: the inhibition (at 20 µM) is 0.4% (inactive).
On to `CC(=C\c1ccccc1)/C=C1/SC(=S)N(CCC(=O)O)C1=O`, for which, for the setting “at 20 µM”, the inhibition is 26.1% (inactive).
The same measure, in the same setting: with `COc1ccnc(CN(C)C(=O)C2CCC(=O)N(Cc3cccc(C(F)(F)F)c3)C2)c1` (stereo not drawn) the figure was 4.4% (inactive).
Consider `Cc1cccc(N=Nc2c(O)[nH]c3ccc(F)cc23)c1`, for which the inhibition by setting is: (at 20 µM) 95% (active); under setting [1], 136%.
Consider `CC(C)CNS(=O)(=O)c1cc(C(=O)N2CCOCC2)c(Cl)cc1Cl`, for which, where the note is “at 20 µM”, the inhibition is 1.1% (inactive).
Still for that read-out and setting: with `N#C/C(=C/c1ccc(N2CCOCC2)o1)c1nc2ccccc2[nH]1` the figure was 52.1% (active); with `CCOC(=O)N1CCC(N2C(=O)c3ccccc3C2Nc2cc(C)cc(C)c2)CC1` (stereo not drawn), -0.9% (inactive).
As to `O=C1c2ccsc2SCCN1Cc1c(F)cccc1Cl`, for the setting “at 20 µM”, the inhibition was -0.5% (inactive).
Still for that read-out and setting: the value for `C/C(=N\NC(=O)c1c[nH]c2ccccc12)c1ccc(C)o1` was 0.2% (inactive); that for `N#Cc1c(C(F)(F)F)cc(-c2ccccc2)nc1SCCN1CCOCC1` was 2.6% (inactive).
On the same count and under the same terms, with `CC(=O)c1cc(NC(=O)c2cccc(C(F)(F)F)c2)c(=O)oc1C` the figure was 0.8% (inactive); with `Cc1cc(O)c(CN(C)C)c2c1C(=O)/C(=C/c1ccco1)O2`, 29.7% (inactive); with `CC(=O)Nc1ccc(C(=O)/C=C/c2ccco2)cc1`, 36% (inactive).
Same read-out and setting: the value for `O=C1NC(=Nc2ccc(O)cc2)S/C1=C/c1ccco1` was 17.3% (inactive); that for `CS(=O)(=O)C1=NN2C(=N)/C(=C\c3ccc(OC(=O)c4ccco4)cc3)C(=O)N=C2S1` was 47.6% (inactive).
As for `COc1cc(OC)c(OC)cc1CN1CCc2ccccc2C1`, the inhibition (at 20 µM) was 1% (inactive).
On the same count and under the same terms, with `COc1ccc2nc3cc(Cl)ccc3c(Nc3cc(C(C)C)c(O)cc3C)c2c1` the figure was -5.4% (inactive); with `O=C(Nc1ccncc1)Nc1ccc(F)c(Cl)c1`, 0.5% (inactive); with `COc1cc(/C=C2\C(=N)N3N=C(S(=O)(=O)CC(C)C)SC3=NC2=O)ccc1OC(=O)c1ccco1`, 70.2% (active).
Still for that read-out and setting: the value for `COCCn1c(SCC(=O)N2CCCc3ccccc32)nnc1-c1ccoc1C` was -1.1% (inactive); that for `Cc1sccc1C1C(C#N)=C(N)SC(N)=C1C#N` was 32.9% (inactive).
Still for that read-out and setting: with `Cc1c(NC(=O)/C(=C/c2cccs2)c2cccs2)c(=O)n(-c2ccccc2)n1C` the figure was 6.2% (inactive); with `COc1ccc(NC(=O)/C(C#N)=C/C=C/c2ccco2)cc1`, 80.7% (active).
As to `Clc1cccc(CN2CCN(c3nc4nonc4nc3NC3CC3)CC2)c1`, under “at 20 µM”, the inhibition is 3.4% (inactive).
For the compound `CCN1C(=O)c2cccc3c(S(=O)(=O)Nc4ccncc4)ccc1c23`, where the note is “at 20 µM”, the inhibition is 3.5% (inactive).
Regarding `CN(C)c1ccc(/C=C2\SC(N3CCCCC3)=NC2=O)cc1`, the inhibition reads like this: (at 20 µM) 74.1% (active); under setting [1], 50.6%.
As to `O=C1OC(/C=C/c2ccc(Cl)cc2Cl)=NC/1=C\c1cccs1`, the inhibition (at 20 µM) is 54.2% (active).
Regarding `O=C(CC1Nc2cccc3cccc(c23)NC1=O)Nc1ccc(F)cc1` (stereo not drawn), the inhibition by setting is: (at 20 µM) 59.6% (inactive); under setting [1], -0.8%.
For `COCCCNC(=O)c1ccc(CS(=O)(=O)c2cccc(C(F)(F)F)c2)o1`, the inhibition (at 20 µM) was -1.7% (inactive).
For the compound `O=C1NC(=Nc2ccccc2Cl)S/C1=C\c1cc([N+](=O)[O-])ccc1O`, the inhibition by setting is: (at 20 µM) 89.1% (active); under setting [1], 124%.
On to `CCCN1CCc2c(sc(NC(=S)NC(=O)c3ccccc3)c2C#N)C1`, for which the inhibition (at 20 µM) is 78.4% (active).
For the compound `O=C(CC1Sc2ccccc2NC1=O)NCc1cccc(Cl)c1` (stereo not drawn), the inhibition (at 20 µM) is 1% (inactive).
On to `Cc1ccc(S(=O)(=O)Nc2ccccc2C(=O)Nc2nc(-c3ccc(F)cc3)cs2)cc1`, for which the inhibition (at 20 µM) is 65.5% (active).
On the same count and under the same terms, with `O=C(NC(c1ccccc1)c1cc(Cl)c2cccnc2c1O)c1cccnc1` (stereo not drawn) the figure was 0.8% (inactive).
On the same count and under the same terms, with `CC(=O)Nc1cccc(NC(=O)CSc2ncc(-c3ccccc3)[nH]2)c1` the figure was 0.5% (inactive).
Same read-out and setting: the value for `O=C(Nc1nccs1)c1cc(S(=O)(=O)N2CCCCC2)ccc1Cl` was -1.5% (inactive).
For the compound `O=C(O)c1ccc(-n2c(/C=C/c3cccc([N+](=O)[O-])c3)nc3ccccc3c2=O)cc1`, the inhibition (at 20 µM) was 1.4% (inactive).
Same read-out and setting: the value for `N#C/C(=C\c1ccc(-c2ccc(S(=O)(=O)N3CCOCC3)cc2)o1)C(=O)NC1CC1` was 5.1% (inactive); that for `COc1ccc(/C=N/NC(=O)c2cccc([N+](=O)[O-])c2)cc1OC(=O)c1ccc(C)cc1` was -0.7% (inactive); that for `N/C(CC(=O)NC1CCCCC1)=N\OCC(=O)Nc1ccc(Cl)c(Cl)c1` was 1.7% (inactive).
Take `Cc1ccc(N/C=C2\CCCCC2=O)nc1`: the inhibition (at 20 µM) is 0.7% (inactive).
The same measure, in the same setting: with `O=C(Nc1ccc(F)cc1)c1oc2ccccc2c1NC(=O)C1CC1` the figure was -0.2% (inactive); with `Oc1ccccc1N=Cc1c(O)ccc2ccccc12`, 67.4% (active); with `CCC1=NN2C(=N)/C(=C\c3cccn3-c3ccc(Br)cc3)C(=O)N=C2S1`, 12.9% (inactive).
As for `S=c1[nH]nc(-c2ccco2)n1/N=C/C=C/c1ccco1`, the inhibition (at 20 µM) was 65.9% (active).
With `Cn1cccc1/C=C1\SC(=S)N(NC(=O)c2ccccc2)C1=O`, the inhibition (at 20 µM) is 35.3% (inactive).
`CCOC(=O)Cn1c(=N)n(CCOc2ccc(F)cc2)c2ccccc21`: the inhibition (at 20 µM) is 0% (inactive).
On the same count and under the same terms, the value for `O=C(O)c1ccc(-c2nc3ccccc3s2)o1` was 1.8% (inactive); that for `CN(C)CCCNS(=O)(=O)c1ccc(N2CCC(c3ccc(Cl)cc3)=N2)cc1` was -4.9% (inactive).
On the same count and under the same terms, the value for `Cc1cccc(N=C2NC(=O)S/C2=C\c2ccco2)c1` was 71.9% (active); that for `COc1ccc(S(=O)(=O)/N=C2/NC(=O)/C(=C\c3cc(OC)c(OC)cc3[N+](=O)[O-])S2)cc1` was 27.4% (inactive).
In the case of `CN(C)n1cnc2ccsc2c1=O`, the inhibition (at 20 µM) is 1.1% (inactive).
For the compound `Cc1cc(Sc2nc(N)ncc2[N+](=O)[O-])ncn1`, under “at 20 µM”, the inhibition was -1.5% (inactive).
On the same count and under the same terms, with `COC(=O)CN1C(=S)N(c2ccc(OC)cc2)C(=O)/C1=C/c1ccc(OC)cc1` the figure was -1.4% (inactive); with `CCc1oc2ccccc2c1C(=O)CCN1CCCCC1`, -3.9% (inactive); with `COc1cc2ccccc2nn1`, -0.9% (inactive).
On the same count and under the same terms, with `CCOC(=O)CC1C(=O)NCCN1c1nc2c(C)cccn2c(=O)c1/C=C1\SC(=S)N(C(C)CC)C1=O` (stereo not drawn) the figure was 137% (inactive).
Take `Cc1ccc(SCCNCc2ccco2)cc1`: the inhibition (at 20 µM) is 0.3% (inactive).
The same measure, in the same setting: the value for `COc1cccc(OC)c1C(=O)NC(=O)Nc1c(F)c(F)c(F)c(F)c1F` was 0.3% (inactive); that for `Cc1c(NC(=O)c2ccc(Cl)s2)c(=O)n(-c2ccccc2)n1C` was 0.5% (inactive).
